In PubChem BioAssay (NCATS):
Activity calls are given as the source filed them. Calls come from the whole dose curve.

Test: qHTS drug screen for cell cycle checkpoint inhibitors in PARPi-resistant BRCA-mutant ovarian cancer cell lines. (AID 1963452)
Conditions: PEO1/OlaR viability, CellTiter-Glo luminescence, 96 h, stronger effect = lower value
Text: Women's Malignancies Branch, Center for Cancer Research (CCR),
National Cancer Institute (NCI), National Institutes of Health (NIH), Bethesda, MD
Poly (ADP-ribose) polymerase inhibitors (PARPis) have changed the treatment paradigm in breast cancer gene (BRCA) - mutant high-grade serous ovarian carcinoma (HGSC). However, most patients eventually develop resistance to PARPis, highlighting an unmet need for improved therapeutic strategies. Using high-throughput drug screens, we identified ataxia telangiectasia and rad3-related protein/checkpoint kinase 1 (CHK1) pathway inhibitors as cytotoxic and further validated the activity of the CHK1 inhibitor (CHK1i) prexasertib in PARPi-sensitive and -resistant BRCA-mutant HGSC cells and xenograft mouse models. CHK1i monotherapy induced DNA damage, apoptosis, and tumor size reduction. We then conducted a phase 2 study (NCT02203513) of prexasertib in patients with BRCA-mutant HGSC. The treatment was well tolerated but yielded an objective response rate of 6% (1 of 17; one partial response) in patients with previous PARPi treatment. […] BRCA reversion mutation in previously PARPi-treated BRCA-mutant patients was not associated with resistance to CHK1i.
Among others, 1082 oncology drugs, both approved and investigational, were prioritized based on their status in clinical trial development. […] Drugs with average Z-AUC values less than -1.0 in all three cell lines were classified as "hits" resulting in 151 oncology drug hits. The screen also confirmed cross-resistance between olaparib and other PARPis (rucaparib, niraparib, and talazoparib) in PARPi-resistant PEO1/OlaR and PEO4.
[1] G. L. Lin, K. M. Wilson, M. Ceribelli, B. Z. Stanton, P. J. Woo, S. Kreimer, E. Y. Qin, X. Zhang, J. Lennon, S. Nagaraja, P. J. Morris, M. Quezada, S. M. Gillespie, D. Y. Duveau, A. M. Michalowski, P. Shinn, R. Guha, M. Ferrer, C. Klumpp-Thomas, S. Michael, C. McKnight, P. Minhas, Z. Itkin, E. H. Raabe, L. Chen, R. Ghanem, A. C. Geraghty, L. Ni, K. I. Andreasson, N. A. Vitanza, K. E.Warren, C. J. Thomas, M. Monje, Therapeutic strategies for diffuse midline glioma from high-throughput combination drug screening. Sci. Transl. Med. 11, (2019).
[2] T. M. Yamamoto, A. McMellen, Z. L. Watson, J. Aguilera, R. Ferguson, E. Nurmemmedov, T. Thakar, G. L. Moldovan, H. Kim, D. M. Cittelly, A. M. Joglar, E. P. Brennecke, H. Wilson, K. Behbakht, M. J. Sikora, B. G. Bitler, Activation of Wnt signaling promotes olaparib resistant ovarian cancer. Mol. Carcinog. 58, 1770 - 1782 (2019).
PROTOCOL TABLE (as described by Inglese J, Shamu CE and Guy RK. 2007)
SEQUENCE No. (e.g., 1, 2, 3, etc.); […] (e.g., Cells, Incubation, Reagent, etc.); VALUE; DESCRIPTION.
1; Compounds; 20nL; 1536-well white tissue culture-treated plates.
2; Cells; 5 uL; PEO1, PEO4, and PEO1/OlaR cells at 600 cells per well.
3; Incubation; 96 hr; 37C, 95% humidity, 5% CO2.
4; Reagent; 3 uL; CellTiter-Glo (Promega).
5; Incubation; 15 min; room temperature.
6; Detection; Luminescence, PHERAstar (BMG Labtech) plate reader.
NOTES (numbers refer to Sequence numbers above)
1. MIPE 5.0 compounds were acoustically dispensed by Echo Acoustic Liquid Handler (Beckman Coulter Life Sciences). Each compound was plated at an 11-point concentration range with 1:3 dilution. Bortezomib, a proteasome inhibitor (final concentration, 20 uM), was used as a positive.
2. PEO1, PEO4, and PEO1/OlaR were trypsinized and dispensed in 5 uLof growth medium using a Multidrop Combi dispenser at a density of 600 cells per well to allow compounds to be present during the exponential growth phase.
3. Plates were incubated for 96 hours at standard incubator conditions and covered by a stainless steel gasketed lid to prevent evaporation.
4. Three microliters of CellTiter-Glo (Promega) were added to each well.
5. Plates were incubated at room temperature for 15 min with a stainless-steel lid in place.
6. Luminescence readings were taken using PHERAstar (BMG Labtech). […]

[1] = measured here: PEO1 parental Z-AUC

Structure (SMILES)	Z-AUC	Z-AUC [1]	Z-AUC (measured here: PEO4 Z-AUC)
CC#CCn1c(N2CCC[C@@H](N)C2)nc2c1c(=O)n(Cc1nc(C)c3ccccc3n1)c(=O)n2C	-0.285 (inactive)	0.131	-0.262
N#Cc1ccc(NC(=O)Nc2ccccc2Br)c2n[nH]nc12	1.45 (inactive)	0.952	1.04
COc1cc(N2CCC(N3CCN(C)CC3)CC2)ccc1Nc1ncnc(Nc2ccccc2S(=O)(=O)C(C)C)n1	0.282 (inactive)	0.069	0.238
CC[C@@]1(O)C[C@H](O[C@H]2C[C@H](N(C)C)[C@H](O[C@H]3C[C@H](O)[C@H](O[C@H]4CCC(=O)[C@H](C)O4)[C@H](C)O3)[C@H](C)O2)c2c(cc3c(c2O)C(=O)c2c(O)cccc2C3=O)[C@@H]1C(=O)OC	-0.814 (inactive)	-0.555	-0.946
C[C@H](NC(=O)c1sccc1OCc1ccc(Cl)cc1)c1ccccc1	0.368 (inactive)	-0.143	-0.0391
COc1cc2ncnc(Nc3ccc(F)c(Cl)c3)c2cc1OCCCN1CCOCC1	0.988 (inactive)	0.863	0.585
O=c1cc(-c2ccc(O)cc2)oc2cc(O)cc(O)c12	0.475 (inactive)	0.649	0.805
O=C(NCc1ccncc1)C12C[C@H]3C[C@@H](C1)CC(c1ccc(Cl)cc1)(C3)C2	0.0323 (inactive)	0.866	0.86
NC(CO)(CO)CCc1ccc(Sc2cccc(OCc3ccccc3)c2)cc1Cl	0.362 (inactive)	-0.197	-0.274
COc1ccc(C2CC(c3ccccc3)=NN2c2ccc(S(N)(=O)=O)cc2)cc1 (configuration not stated)	-0.424 (inactive)	-0.864	-0.548
CC(C(=O)O)c1ccc(-c2ccccc2)c(F)c1 (configuration not stated)	0.668 (inactive)	0.939	1.4
c1ccc2c(-c3cnn4cc(-c5ccc(N6CCNCC6)cc5)cnc34)ccnc2c1	-0.163 (inactive)	-0.568	-0.419
COc1cc2c(cc1OC)CN(CCc1ccc(NC(=O)c3cc(OC)c(OC)cc3NC(=O)c3cnc4ccccc4c3)cc1)CC2	0.969 (inactive)	1.41	1.02
NS(=O)(=O)c1ccc(NC2=CC(=O)c3ccccc3C2=O)cc1	-0.549 (inactive)	-0.888	-0.629
